26 molecules from PubChem BioAssay can be followed below.

Unmarked numbers belong to inactive results. Calls of active or inactive are those of the source.

The assay can be described thus: basal S. cerevisiae growth modulation, no modifier, primary screen, OD600, strain BY4716, 24 h, basal condition (AID 1173). The settings on record: OD600, 24 h, higher = more signal, called active from +8 up or from −8 down.
With `COc1ccc(C(=O)Nc2ccc(CN3C(=O)[C@]4(O[C@H](CC(=O)N(CCO)Cc5ccccc5)[C@@H]([Si](C)(C)c5ccc(OC)cc5)[C@@H]4C)c4ccccc43)cc2)cc1`, the z-score was 0.352.

For `Cc1ccc(S[C@]2(C(=O)NC(C)C)CC(=O)N(Cc3ccccc3)[C@@H]2c2ccc(CO)cc2I)cc1`, the z-score is -2.23.

On to `C=C(CCCC)C(=O)CC[C@@H](OC(C)=O)c1ccc(OCCO)cc1`, for which the z-score was -2.

For `COC(=O)[C@@]1(Cc2ccc(F)cc2)[C@H]2c3cc(C(=O)N4CCCC4)n(CCc4c[nH]c5cc(F)ccc45)c3C[C@H]2CN1C(=O)c1ccccc1`, the z-score was 1.7.

For the molecule `C=CCN1C(=O)[C@]2(O[C@H](CCO)[C@@H]([Si](C)(C)c3ccc(OC)cc3)[C@@H]2C)c2cc(N3C(=O)c4ccccc4Oc4ccccc43)ccc21`, the z-score was 0.84.

Regarding `COC(=O)C(CC#Cc1ccc2c(c1)[C@]1(C(=O)N2)[C@H](c2ccc(OCCO)cc2)N2[C@H](c3ccccc3)[C@H](c3ccccc3)OC(=O)[C@H]2[C@@H]1C(N)=O)C(=O)OC`, the z-score was 1.17.

On to `CC(C)N1C(=O)[C@@]2(Cc3ccccc31)c1ccccc1C(=O)N(Cc1ccccc1C(F)(F)F)[C@H]2c1ccc(CO)cc1`, for which the z-score is 0.407.

With `C=C(C(=O)CC[C@@H](OC(=O)c1ccccc1-c1ccccc1C(=O)O)c1ccc(OCCO)cc1)C(C)C`, the z-score is -1.3.

For the molecule `COc1ccc(CCNC(=O)[C@@]2(C)c3ccccc3C(=O)N(Cc3ccc(OC(F)(F)F)cc3)[C@H]2c2ccc(CO)cc2)cc1`, the z-score is -0.553.

With `[N-]=[N+]=NCc1ccccc1[C@H]1OC(c2ccc(OCCCO)cc2)=N[C@@]1(Cc1ccccc1N=[N+]=[N-])C(=O)O`, the z-score is -4.15.

As to `CC(C)c1ccc(NN2C(C(O)C3CCCCC3)C=CC3C(=O)N(c4ccccc4)C(=O)C32)cc1` (stereo unspecified), the z-score was -0.618.

In the case of `CC(CO)N1C(=O)[C@@H]2[C@H]3C(=O)OCC=C[C@H]3OC23C=CCN(c2ccc4ccccc4c2)C(=O)[C@@H]13` (stereo partly specified), the z-score was -0.0392.

On to `O=C1O[C@H](c2ccccc2)[C@H](c2ccccc2)N2[C@H]1[C@@H](C(=O)O)[C@]1(C(=O)Nc3ccccc31)[C@H]2c1ccc(OCCO)cc1`, for which the z-score is -0.302.

Take `C=CCNC(=O)[C@@H]1[C@H]2C(=O)O[C@H](c3ccccc3)[C@H](c3ccccc3)N2[C@H](c2ccc(OCCO)cc2)[C@@]12C(=O)N(C(=O)OCCOC)c1ccccc12`: the z-score was 1.98.

`C[C@]1(C(=O)NC2CC2)c2ccccc2C(=O)N(Cc2cc(F)cc(C(F)(F)F)c2)[C@H]1c1ccc(CO)cc1`: the z-score is 0.411.

For `C=CCNC(=O)[C@@H]1[C@H]2C(=O)O[C@H](c3ccccc3)[C@H](c3ccccc3)N2[C@H](c2ccc(O)cc2)[C@@]12C(=O)Nc1ccc(C#CC3=CCCCC3)cc12`, the z-score is 0.233.

Turning to `Cc1cccc([C@H]2C[C@H]3C(Br)=C[C@@]2(CO)C(=O)[C@]32CO2)c1`, the z-score was -5.63.

`COc1ccc(CCNC(=O)[C@@]2(c3ccc([N+](=O)[O-])cc3)CC(=O)N(C3CCCCC3)[C@@H]2c2ccc(CO)cc2I)cc1`: the z-score was 0.633.

In the case of `C=CC[C@]12N=C(c3ccc(OCCCO)cc3)O[C@H]1c1ccccc1N(CCC)C2=O`, the z-score is -1.91.

As to `[N-]=[N+]=Nc1ccccc1C[C@@]1(C(=O)NCc2ccccc2)N=C(c2ccc(OCCCO)cc2)O[C@@H]1c1ccccc1`, the z-score was -0.0233.

In the case of `O=C1O[C@@H](c2ccccc2)[C@@H](c2ccccc2)N2[C@@H](c3ccccc3OCCO)[C@]3(C(=O)Nc4ccc(C#CC5(O)CCCCCC5)cc43)[C@@H](C(=O)N3CCCCCCC3)[C@H]12`, the z-score is 0.866.

For the molecule `C=CC[C@H](O)c1ccc(O)c2ccccc12`, the z-score is -15.1 (active).

`C=C1C(=O)C=C2CN(C(=O)c3ccccc3)[C@@](Cc3ccc(F)cc3)(C(=O)OC)[C@@H]12`: the z-score is -11.8 (active).

`COc1ccc(C(=O)Nc2cccc(CN3C(=O)[C@]4(O[C@H](CC(=O)N(CCO)Cc5ccccc5)[C@@H]([Si](C)(C)c5ccc(OC)cc5)[C@@H]4C)c4ccccc43)c2)cc1`: the z-score was 0.404.

Take `COC(=O)C1=CC(CCCO)=CC(c2ccc(CN3CCCC3)cc2)N(C)C=C1C(=O)OC` (stereo unspecified): the z-score was 0.0335.

For `[N-]=[N+]=NCc1ccccc1C[C@@]1(C(=O)NCCN2CCOCC2)N=C(c2ccc(OCCCO)cc2)O[C@@H]1c1ccccc1`, the z-score was -2.05.
